According to publication PMC5540273 (PLoS ONE, 2017):

How the values were obtained:
Details in all cases: concentration: 1 μM, replicates: in singlicate; n = 1
[1] = system: T1, PRKR
T1 construct: gene EIF2AK2

[2] = system: PRKX
[3] = system: PRP4
[4] = system: T2, PYK2
T2 construct: gene PTK2B

[5] = system: QSK
[6] = system: RAF1
[7] = system: RET
[8] = system: RIOK1
[9] = system: RIOK2
[10] = system: RIOK3
[11] = system: RIPK1
[12] = system: RIPK2
[13] = system: RIPK4
[14] = system: RIPK5
[15] = system: ROCK1
[16] = system: ROCK2
[17] = system: ROS1
[18] = system: RPS6KA4(Kin.Dom.1-N-terminal)
[19] = system: RPS6KA4(Kin.Dom.2-C-terminal)
[20] = system: RPS6KA5(Kin.Dom.1-N-terminal)
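Also: KINOMEscan kinase panel screen.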

Row | SMILES | %Inh [1] [%] | %Inh [2] [%] | %Inh [3] [%] | %Inh [4] [%] | %Inh [5] [%] | %Inh [6] [%] | %Inh [7] [%] | %Inh [8] [%] | %Inh [9] [%] | %Inh [10] [%] | %Inh [11] [%] | %Inh [12] [%] | %Inh [13] [%] | %Inh [14] [%] | %Inh [15] [%] | %Inh [16] [%] | %Inh [17] [%] | %Inh [18] [%] | %Inh [19] [%] | %Inh [20] [%]
1 | Cl.c1ccc(Cn2ccc3cc(Nc4ncnc5ccccc45)ccc32)cc1 [GW275568] | 0 | 17 | 0 | 0 | 0 | 20 | 15 | 20 | 0 | 0 | 26 | 54 | 21 | 32 | 1 | 0 | 14 | 4 | 0 | 6
2 | FC(F)(F)c1ccc(-c2nn3ncccc3c2-c2ccnc(Nc3cccc(C(F)(F)F)c3)n2)cc1 [GW828205] | 0 | 0 | 0 | 1 | 0 | 0 | 0 | 26 | 0 | 25 | 0 | 0 | 0 | 0 | 0 | 0 | 0 | 16 | 0 | 0
3 | CC(C)(C)OC(=O)NC1CCCN(c2cc(-c3ccc4c(N)n[nH]c4c3)nc(N)n2)C1 (stereo not shown) [GSK2286096] | 0 | 21 | 0 | 0 | 5 | 7 | 0 | 23 | 27 | 23 | 0 | 8 | 14 | 0 | 0 | 0 | 0 | 0 | 0 | 0
4 | c1ccc(-c2ccc3c(-c4ccnc(Nc5ccc6c(c5)OCCO6)n4)cnn3n2)cc1 [GW818941] | 0 | 1 | 17 | 8 | 0 | 20 | 1 | 37 | 15 | 12 | 3 | 9 | 0 | 0 | 28 | 10 | 5 | 33 | 0 | 10
5 | OCCOCCn1ccc2ncnc(Nc3ccc(Oc4cccc(Cl)c4)c(Cl)c3)c21 | 0 | 3 | 9 | 0 | 0 | 5 | 0 | 0 | 0 | 0 | 0 | 48 | 0 | 0 | 0 | 0 | 0 | 17 | 0 | 0
6 | COc1cc2ncnc(Nc3ccc(OCc4ccccc4Br)c(Cl)c3)c2cc1OC.Cl [GI261590] | 0 | 0 | 0 | 32 | 0 | 21 | 14 | 29 | 0 | 10 | 0 | 86 | 7 | 0 | 16 | 27 | 4 | 9 | 0 | 0
7 | Fc1ccc(Nc2nccc(-c3c(-c4ccc(Cl)cc4)nn4ncccc34)n2)cc1F [GW829058] | 0 | 0 | 0 | 1 | 20 | 18 | 9 | 0 | 10 | 7 | 0 | 12 | 29 | 37 | 20 | 33 | 14 | 25 | 3 | 2
8 | Fc1cccc(COc2ccc(Nc3ncnc4cc[nH]c34)cc2Cl)c1 | 0 | 19 | 34 | 2 | 9 | 4 | 5 | 21 | 15 | 20 | 13 | 25 | 16 | 33 | 0 | 0 | 35 | 9 | 11 | 2
9 | COc1ccc(-c2oc3ncnc(N)c3c2-c2ccc(OC)cc2)cc1 [SB-589132] | 0 | 3 | 64 | 7 | 6 | 44 | 11 | 0 | 0 | 0 | 2 | 28 | 1 | 0 | 41 | 0 | 0 | 0 | 0 | 0
10 | C[C@H]1CC[C@@H](C(=O)Nc2ccccc2)CN1c1cc(-c2ccc3c(N)n[nH]c3c2)nc(N)n1 [GSK2283293] | 0 | 8 | 2 | 20 | 10 | 6 | 0 | 42 | 8 | 31 | 0 | 0 | 6 | 0 | 9 | 18 | 0 | 6 | 0 | 12
11 | Cl.Fc1ccccc1COc1ccc(Nc2ncnc3ccc(-c4nnc(C(F)(F)F)o4)cc23)cc1Cl [GW424170] | 0 | 0 | 16 | 14 | 0 | 7 | 0 | 22 | 0 | 18 | 9 | 28 | 0 | 0 | 10 | 4 | 11 | 10 | 0 | 6
12 | O=C(Nc1ccccc1F)NC1CCN(c2ccnc(Nc3ccc(F)cc3)n2)C1 (stereo not shown) [GSK1379722] | 0 | 17 | 27 | 0 | 15 | 19 | 8 | 24 | 0 | 15 | 0 | 0 | 98.7 | 0 | 11 | 16 | 22 | 6 | 0 | 20
13 | O=C(Nc1n[nH]c2nc(-c3ccco3)c(Br)cc12)c1ccc(CN2CCCC2)cc1.O=C(O)[C@H](O)[C@@H](O)C(=O)O [SB-742352] | 0 | 0 | 0 | 42 | 0 | 17 | 28 | 0 | 0 | 0 | 33 | 47 | 0 | 0 | 0 | 0 | 12 | 10 | 8 | 0
14 | CCn1c(-c2ccncc2)nc2cnccc21 [SB-735216] | 0 | 0 | 18 | 1 | 27 | 6 | 0 | 12 | 20 | 0 | 0 | 15 | 10 | 14 | 31 | 13 | 2 | 0 | 11 | 0
15 | Cl.c1ccc(Cn2ncc3cc(Nc4ncnc5ccccc45)ccc32)cc1 [GW273749] | 0 | 4 | 15 | 0 | 10 | 16 | 13 | 39 | 0 | 19 | 7 | 74 | 8 | 6 | 12 | 21 | 10 | 3 | 0 | 8
16 | COc1ccc(NC(=O)c2ccc(-c3cc(-c4nnc(C)o4)ccc3C)cc2)cc1 [GW595885] | 0 | 5 | 18 | 0 | 21 | 6 | 28 | 12 | 0 | 0 | 0 | 0 | 9 | 0 | 10 | 13 | 0 | 0 | 0 | 12
17 | CSc1nn2c(=O)cc(N3CCOCC3)nc2n1Cc1cccc(Cl)c1Cl [GSK2347225] | 0 | 23 | 0 | 31 | 8 | 6 | 11 | 34 | 28 | 19 | 0 | 20 | 7 | 0 | 15 | 0 | 46 | 17 | 0 | 11
18 | FC(F)(F)c1ccc(-c2cc(-c3c[nH]nc3-c3ccccn3)ccn2)cc1 [GW599550] | 8 | 12 | 31 | 0 | 0 | 18 | 14 | 25 | 5 | 25 | 0 | 25 | 2 | 0 | 26 | 15 | 31 | 14 | 0 | 20
19 | COc1ccc(Nc2nccc(N3CCC(NC(=O)Nc4ccc5c(c4)OCO5)C3)n2)cc1 (stereo not shown) [GSK1379745] | 0 | 19 | 23 | 27 | 8 | 22 | 9 | 28 | 5 | 35 | 0 | 0 | 0 | 0 | 12 | 9 | 34 | 13 | 0 | 0
20 | CN1c2ccc(-c3ccc(C(=O)NCCO)cc3)cc2-c2[nH]ncc2S1(=O)=O | 1 | 0 | 0 | 6 | 5 | 0 | 13 | 30 | 22 | 17 | 1 | 13 | 0 | 27 | 0 | 41 | 8 | 25 | 49 | 0
